Test results as given in PubChem BioAssay (NCI).
Compounds without any hit were thinned out: in the full panel of roughly 83,000, 20% have a hit.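 Activity criterion: percent growth below 10, measured after cells in 96-well plates were exposed to a single compound concentration for 48 hours.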 Values without a mark were called inactive.

Tested on: KM12 colon
Assay: NCI-60 one-dose screen, 48 h (100 = growth as untreated, 0 = no growth, -100 = all killed)
Conditions: 1 µM

Row | Compound | growth
1 | CC/C(=C(\c1ccc(O)cc1)c1ccc(OCCN(C)C(=O)COCCNC(=O)Cc2ccc3c(c2)CN([C@@H]2CCC(=O)NC2=O)C3=O)cc1)c1ccccc1 | 94.3%
2 | CC/C(=C(\c1ccc(O)cc1)c1ccc(OCCN(C)C(=O)CCOCCNC(=O)c2ccc3c(c2)CN([C@@H]2CCC(=O)NC2=O)C3=O)cc1)c1ccccc1 | 102%
3 | CC/C(=C(/c1ccc(O)cc1)c1ccc(OCCN(C)C(=O)CCOCCNC(=O)Cc2ccc3c(c2)CN([C@@H]2CCC(=O)NC2=O)C3=O)cc1)c1ccccc1 | 95.3%
4 | CC/C(=C(/c1ccc(O)cc1)c1ccc(OCCN(C)C(=O)COCCOCCNC(=O)c2ccc3c(c2)CN([C@@H]2CCC(=O)NC2=O)C3=O)cc1)c1ccccc1 | 98.9%
5 | CC/C(=C(\c1ccc(O)cc1)c1ccc(OCCNC)cc1)c1ccccc1 | 101%
6 | CC/C(=C(/c1ccc(O)cc1)c1ccc(OCCN(C)C(=O)COCCOCCNC(=O)Cc2ccc3c(c2)CN([C@@H]2CCC(=O)NC2=O)C3=O)cc1)c1ccccc1 | 105%

Same assay, conditions: 10 µM

Row | Compound | growth
7 | CC/C(=C(\c1ccc(O)cc1)c1ccc(OCCN(C)C(=O)COCCNC(=O)Cc2ccc3c(c2)CN([C@@H]2CCC(=O)NC2=O)C3=O)cc1)c1ccccc1 | 47.5%
8 | CC/C(=C(\c1ccc(O)cc1)c1ccc(OCCN(C)C(=O)CCOCCNC(=O)c2ccc3c(c2)CN([C@@H]2CCC(=O)NC2=O)C3=O)cc1)c1ccccc1 | 103%
9 | CC/C(=C(/c1ccc(O)cc1)c1ccc(OCCN(C)C(=O)CCOCCNC(=O)Cc2ccc3c(c2)CN([C@@H]2CCC(=O)NC2=O)C3=O)cc1)c1ccccc1 | 66.7%
10 | CC/C(=C(/c1ccc(O)cc1)c1ccc(OCCN(C)C(=O)COCCOCCNC(=O)c2ccc3c(c2)CN([C@@H]2CCC(=O)NC2=O)C3=O)cc1)c1ccccc1 | 95.5%
11 | CC/C(=C(\c1ccc(O)cc1)c1ccc(OCCNC)cc1)c1ccccc1 | 65.9%
12 | CC/C(=C(/c1ccc(O)cc1)c1ccc(OCCN(C)C(=O)COCCOCCNC(=O)Cc2ccc3c(c2)CN([C@@H]2CCC(=O)NC2=O)C3=O)cc1)c1ccccc1 | 50.3%
